# About 14,000 (4.5%) of roughly 310,000 compounds showed an effect of 50% or more. Effects have a minus sign here. What follows is part of a selection rich in strong results, with near analogues and random picks from the rest.
# Target: human ether-à-go-go-related gene (hERG) potassium channel (human, UniProt Q12809)
# Test: primary screen, population patch clamp on CHO cells stably expressing hERG; higher = less effect of the substance
# 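Also: peak tail current of the secondary pulse compared with the same well before compound.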
# Chain of human ether-à-go-go-related gene (hERG) potassium channel (Q12809 whole entry, looked up): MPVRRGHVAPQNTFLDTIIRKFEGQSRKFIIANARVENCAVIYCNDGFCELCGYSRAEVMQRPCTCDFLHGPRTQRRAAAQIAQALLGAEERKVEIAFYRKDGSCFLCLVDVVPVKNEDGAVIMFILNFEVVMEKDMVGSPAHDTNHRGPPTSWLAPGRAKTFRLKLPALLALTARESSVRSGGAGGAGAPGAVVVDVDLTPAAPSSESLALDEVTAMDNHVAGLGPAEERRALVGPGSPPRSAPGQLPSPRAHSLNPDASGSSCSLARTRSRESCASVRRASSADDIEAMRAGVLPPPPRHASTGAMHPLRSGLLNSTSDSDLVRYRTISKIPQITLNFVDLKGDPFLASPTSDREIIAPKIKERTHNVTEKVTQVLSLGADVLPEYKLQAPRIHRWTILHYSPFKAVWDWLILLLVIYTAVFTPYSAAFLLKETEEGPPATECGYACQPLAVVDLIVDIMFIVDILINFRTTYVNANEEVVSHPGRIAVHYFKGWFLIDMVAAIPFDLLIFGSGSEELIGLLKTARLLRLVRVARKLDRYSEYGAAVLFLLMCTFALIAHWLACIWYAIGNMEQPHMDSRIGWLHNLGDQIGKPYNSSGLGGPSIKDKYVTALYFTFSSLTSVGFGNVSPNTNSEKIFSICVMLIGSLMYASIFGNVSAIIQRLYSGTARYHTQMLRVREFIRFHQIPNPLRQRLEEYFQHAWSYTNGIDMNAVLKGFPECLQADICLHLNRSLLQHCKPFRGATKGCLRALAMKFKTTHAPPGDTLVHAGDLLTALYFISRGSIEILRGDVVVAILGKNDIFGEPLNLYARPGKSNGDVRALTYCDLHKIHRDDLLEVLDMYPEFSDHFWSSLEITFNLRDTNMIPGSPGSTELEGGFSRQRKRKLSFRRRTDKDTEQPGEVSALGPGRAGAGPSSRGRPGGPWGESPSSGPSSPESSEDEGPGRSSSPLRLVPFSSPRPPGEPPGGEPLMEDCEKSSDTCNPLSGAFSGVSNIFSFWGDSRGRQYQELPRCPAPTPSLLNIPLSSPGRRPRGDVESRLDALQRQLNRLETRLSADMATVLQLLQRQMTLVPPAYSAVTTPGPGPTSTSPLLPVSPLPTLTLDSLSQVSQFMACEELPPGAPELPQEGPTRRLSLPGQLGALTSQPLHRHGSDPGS
row,Structure (SMILES),"hERG current change (%, negative = inhibition) at 10uM"
1,COc1ccccc1-c1nc(S(=O)(=O)c2ccccc2)c(N2CCCCC2)o1,14.4%
2,O=C(c1ccccc1Cl)N(Cc1ccc(Cl)c(Cl)c1)N1C(=O)CCCC1=O,-6.37%
3,CCOC(=O)C1(CCOc2ccccc2)CCN(Cc2cccc3c2OCO3)CC1,-64.6%
4,CCN1CCCC1CNC(=O)C(=O)NCCc1ccc(OC)c(OC)c1 (centres unmarked),-1.49%
5,O=C(Cn1c(CO)nc2ccccc21)Nc1ccccc1Cl,25.1%
6,O=C(CCC(=O)NNC(=O)COc1ccc(Br)cc1)NCc1ccccc1,19.6%
7,COc1ccc(C2NC(=O)NC(C)=C2C(=O)OCC2CCCCC2)cc1OC (centres unmarked),-2.11%
8,CC1CN(C(=S)Nc2ccc(SC(F)F)cc2)CC(C)O1 (centres unmarked),-27.6%
9,O=C(c1ccc(Cl)c(S(=O)(=O)N2CCOCC2)c1)N1CCN(c2ccccn2)CC1,-44.2%
10,Cc1ccc(C(=O)N2CCCC(Nc3ccc(F)cc3)C2)cc1C (centres unmarked),0.463%
11,CCN(CC(=O)NCc1ccc(Cl)cc1)C(=O)/C=C/c1ccc(Cl)c([N+](=O)[O-])c1,-67.6%
12,C=CCn1c(SCc2ccc(C#N)cc2)nnc1-c1cccc(Cl)c1,-72.7%
13,O=C1CC(Sc2nnc(-c3ccccc3)o2)C(=O)N1c1ccccc1 (centres unmarked),3.12%
14,CCC(CC)C(=O)Nc1cc(C(=O)OC)ccc1C(=O)OC,-15.4%
15,O=C(O)CC(NC(=O)c1ccco1)c1ccco1 (centres unmarked),17.4%
16,CC(Oc1ccccc1)C(=O)Nc1cccc([N+](=O)[O-])c1 (centres unmarked),-22%
17,Cc1ccc(-c2cc(C(=O)NCc3ccccn3)no2)cc1,0.477%
18,CCCCn1c(-c2csc3ccccc23)n[nH]c1=S,12.8%
19,CC1CC(C)CN(C(=O)Cn2cc(C=O)c3ccccc32)C1 (centres unmarked),-4.11%
20,O=C(Nc1cc(C(=O)N2CCCC2)ccc1N1CCCC1)c1ccccc1F,-74.6%
21,COc1ccc(F)c(CN2CCN(CCc3ccccc3)C(CCO)C2)c1 (centres unmarked),-55.9%
22,O=C(N[C@H]1CC1c1ccccc1)c1ccc([N+](=O)[O-])cc1 (some centres unmarked),-6.56%

row,Structure (SMILES),"hERG current change (%, negative = inhibition) at 10uM"
1,CCOc1cc(C=O)cc(Br)c1OCC(=O)NCCc1ccccc1,-81.7%
2,O=C(NCC1CCCN(C(=O)c2cccnc2)C1)c1ccc(-c2ccccc2)cc1 (centres unmarked),-26.8%
3,COc1ccc(OCC(=O)N2CCN(C(=O)c3ccc([N+](=O)[O-])cc3)CC2)cc1,-67.2%
4,COc1ccccc1NC(=O)NCCN1CCN(c2cccc(Cl)c2)CC1,-9.6%
5,C[C@@H](CSc1ccccc1)CN1CC[C@H](NC(=O)OCc2ccccc2)CCC1=O,-44.2%
6,CNC(=O)CSc1nnc(-c2ccncc2)n1Cc1ccccc1,9.26%
7,COc1ccc(CN2CCN(CC(O)Cn3c4ccccc4c4ccccc43)CC2)cc1 (centres unmarked),-75.2%
8,CC/C(=N\NC(=O)C1CC1)c1cccc(Cl)c1,30.9%
9,CN(CCO)c1nc(N)c2c(N)nc3c(c2c1C#N)CC(=O)N3Cc1cccs1,-29.6%
10,CCN(C(=O)COC(=O)c1ccc2[nH]c3c(c2c1)CCCC3)C1CCS(=O)(=O)C1 (centres unmarked),-8.35%
11,COc1cc2c(cc1OC)CN(c1ccc([N+](=O)[O-])c(C(F)(F)F)c1)CC2,-8.39%
12,CN(c1ccccc1)S(=O)(=O)c1cccc(NC(=O)Cn2cnc3ccccc3c2=O)c1,-48.3%
13,COc1ccccc1Cc1nc(-c2cccnc2)no1,14.8%
14,COCCNc1c(-c2cc3ccc(C)c(C)c3[nH]c2=O)nc2ccccn12,-74.9%
15,CCOC(=O)C1CCCN(C(=O)c2cc(S(=O)(=O)N3CCCCC3)c[nH]2)C1 (centres unmarked),14.5%
16,CCN(CC)S(=O)(=O)c1ccc2c(c1)nc(SCC(=O)N(C)C1CCS(=O)(=O)C1)n2CC (centres unmarked),6.94%
17,COc1ccccc1N1CCN(CCN2C(=O)C3CCCN3C2=O)CC1 (centres unmarked),12%
18,O=C(CSc1nc2ccccc2c(=O)[nH]1)N1CCN(c2ccccc2)CC1,14.1%
19,CC(=O)Nc1ccc(Nc2ccc3c4c(cc(=O)n3C)-c3ccccc3C(=O)c24)cc1,9.74%
20,COc1cccc(CC(=O)NC2CCCN(Cc3ccc(Cl)cc3)C2)c1 (centres unmarked),-26.3%
21,Cl.N=c1n(CCN2CCCC2)c2ccccc2n1CC(O)c1ccco1 (centres unmarked),-34%
22,COc1ccc(-n2c(SCC(=O)Nc3cccc(C(=O)O)c3)nnc2-c2ccco2)cc1,17.7%

row,Structure (SMILES),"hERG current change (%, negative = inhibition) at 10uM"
1,Cc1cc(=O)oc2c(C)c(OCC(=O)N3CCN(c4ccc(F)cc4)CC3)ccc12,-65.9%
2,Br.CCOc1ccccc1OCC(=O)NN1Cc2ccccc2C1=N,-73.5%
3,CCOC(=O)C1C(c2ccc(O)c(OCC)c2)NC(=S)NC1(O)C(F)(F)F (centres unmarked),-12.5%
4,Cc1ccc2nc(-c3ccc(SCC(=O)Nc4ccc5c(c4)OCCO5)nc3)[nH]c2c1,-5.51%
5,Cc1cccc(C(=O)NNC(=O)c2ccc(Br)cc2)c1,4.62%
6,CCn1cc(C(=O)O)c(=O)c2cnc(N3CCN(C(=S)Nc4ccccc4C(F)(F)F)CC3)nc21,6.26%
7,Oc1ccccc1N1CCN(C(c2ccccc2)c2ccccc2)CC1,12.6%
8,O=C(O)C1=C[C@@H](c2ccc(C(F)(F)F)cc2)C[C@@H](OCc2ccc(CO)cc2)O1,16.7%
9,CCCCCC(O)(CCN1CCCCC1)c1ccccc1.Cl (centres unmarked),-82.4%
10,Cc1cc(C)c(CN2CCC(n3nccc3NC(=O)c3ccccc3Cl)CC2)cc1C,-50.8%
11,Cc1ccsc1C1NC(=O)c2ccccc2N1 (centres unmarked),5.58%
12,CCOP(=O)(OCC)C(NS(=O)(=O)c1ccccc1)C(Cl)(Cl)Cl (centres unmarked),11.9%
13,COc1ccc(CNC(=O)c2nn(C)c3c2CS(=O)(=O)c2ccccc2-3)cc1,-24.5%
14,O=C(NCc1ccc(-c2csnn2)cc1)C1CC1,7.09%
15,O=C(O)/C(=C\c1ccc(-c2ccccc2[N+](=O)[O-])o1)c1ccccc1,23.6%
16,COc1ccccc1N1CCN(CCc2ccccc2)CC1,-59.4%
17,CC1CCN(C2(O)C(=O)Nc3ccc(Br)cc32)CC1 (centres unmarked),19.4%
18,COC(=O)[C@@H]1C[C@@H]2CC[C@@H](O)C[C@@H]2N1Cc1ccc(N2CCN(C)CC2)cc1,9.87%
19,O=C(NNC(=S)NC(=O)C12CC3CC(CC(C3)C1)C2)c1ccncc1,19.8%
20,COc1ccc(NC(=O)C(=O)NNC(=O)COc2ccc(Cl)cc2)c(OC)c1,10.5%
21,O=[N+]([O-])c1ccc(O)c(/C=N/n2c(-c3ccccc3)n[nH]c2=S)c1,17.9%
22,O=C(CN1CCN(Cc2ccccc2)CC1)N/N=C/c1ccco1,-5.43%

row,Structure (SMILES),"hERG current change (%, negative = inhibition) at 10uM"
1,Clc1ccc(Cn2nnc(-c3ccc(N4CCOCC4)cc3)n2)cc1,4.16%
2,COc1ccc(N2CCN(CCCn3c(=S)[nH]c4ccccc4c3=O)CC2)cc1,-36.7%
3,COc1cc(CNCCCCO)ccc1OCc1ccccc1F.Cl,-14.2%
4,CCCC(C)NC(=O)C1CCN(S(=O)(=O)c2ccccc2)CC1 (centres unmarked),-12%
5,O=C(NCc1ccc2c(c1)OCO2)C1CC(=O)N(C2CCCCCC2)C1 (centres unmarked),-11.3%
6,Cc1ccccc1CN1CCCOCCS1(=O)=O,-0.4%
7,CC1CCCC(NC(=S)NC(=O)c2cncc(Br)c2)C1C (centres unmarked),21.7%
8,CC(NC(=O)C(=O)NCCCn1ccnc1)c1ccccc1 (centres unmarked),15.6%
9,COc1ccc(/C=C2\SC(=O)N(CCNC(=O)Cc3coc4cc(C)ccc34)C2=O)cc1OC,4.76%
10,CCOCc1nnc(NC(=O)CSCc2ccccc2)s1,-1.7%
11,O=C(NCCN1CCCC1=O)C1CCC(=O)N(CCc2cccc(F)c2)C1 (centres unmarked),9.49%
12,O=C(C1CCN(C2CCN(C/C(Cl)=C/c3ccccc3)CC2)CC1)N1CCOCC1,-64.1%
13,Cc1cc(CN2CCC(n3nccc3NC(=O)c3ccccc3C)CC2)n[nH]1,-38%
14,Cc1nc(NCCN2CCOCC2)c2oc3ccccc3c2n1.Cl,-31.5%
15,N#CC1=C(SCc2ccccc2)NC(=O)C(C#N)C12CCCC2 (centres unmarked),1.97%
16,Cc1cc(C)cc(NC(=O)CSc2nc3c(oc4ccccc43)c(=O)n2-c2ccccc2)c1,-11.1%
17,CC(C)(C)NC(=O)NC(=O)C[n+]1ccc(Cc2ccc([N+](=O)[O-])cc2)cc1.[Cl-],-5.27%
18,N#Cc1cccc(NC(=O)CN2CCN(Cc3ccccc3)CC2)c1,-65.1%
19,O=C(NC(=S)N1CCN(c2ccc(Cl)cc2[N+](=O)[O-])CC1)c1ccco1,-68.4%
20,COc1ccc(CNc2cc([N+](=O)[O-])ccc2OC)cc1,-1.02%

# From PMC4336329 (PLoS ONE, 2015)
